Sampled rows, rich in hits. Any-hit rate of the full collection: about 0.92%.
AMA1-RON2 inh: inhibitors of Plasmodium falciparum AMA1-RON2 interaction; AlphaScreen AMA1-biotinylated RON2 peptide binding; Potency, µM (titrated, usually from 58.2 µM), usual class: inhibitors; 360,000 compounds, 0.2% hits; AID 720542; further: nearly all actives have a fitted effect of over 45% in size
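AMA1 (3D7) with his tag at 25 nM final met compounds first, then biotinylated RON2 peptide at 25 nM; detection used donor plus acceptor beads, 10 µg/mL apiece, read by AlphaScreen after 30 min at room temperature.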
LmPK inhibitor: inhibitors of Leishmania mexicana pyruvate kinase. Q27686. Potency, µM (series often up to 57.5 µM), most hits filed as inhibitors. purified LmPK, Kinase-Glo ATP luminescence, 1 h. 290,000 compounds, 0.37% hits
Target sequence (Q27686 whole entry, looked up): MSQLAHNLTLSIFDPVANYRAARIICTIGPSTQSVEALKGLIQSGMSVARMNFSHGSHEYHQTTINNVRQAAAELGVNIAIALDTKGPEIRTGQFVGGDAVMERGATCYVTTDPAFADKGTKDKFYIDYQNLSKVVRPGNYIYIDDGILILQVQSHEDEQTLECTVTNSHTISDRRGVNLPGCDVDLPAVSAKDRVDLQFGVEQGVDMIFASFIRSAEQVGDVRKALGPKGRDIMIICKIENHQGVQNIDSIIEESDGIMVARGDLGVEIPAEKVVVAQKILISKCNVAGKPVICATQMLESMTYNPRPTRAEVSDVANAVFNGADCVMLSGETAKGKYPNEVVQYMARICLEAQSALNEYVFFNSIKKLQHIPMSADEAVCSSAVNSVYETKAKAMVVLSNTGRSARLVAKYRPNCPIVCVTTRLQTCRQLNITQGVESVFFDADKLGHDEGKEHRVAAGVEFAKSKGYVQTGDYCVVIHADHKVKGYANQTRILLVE
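qHTS format; LmPK 0.1 nM; substrates PEP 0.5 mM and ADP 0.1 mM. One-hour room-temperature incubation, then coupled luciferase luminescence; 0.5 nM enzyme wells mark activation.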
RE007 growth inh: less growth of the S. pombe RE007 Vpr strain; 360,000 compounds, 0.21% hits; AID 651644; S. pombe RE007 Vpr strain, BacTiter-Glo ATP luminescence, 24 h; Potency, µM (top dose mostly 92.2 µM), hits mostly inhibitors; active means well fitted falling curve with a large enough effect; inconclusive means small, poorly fitted or top-dose-only effect; inactive means no such curve, though single readings can be large or run the other way; further: nearly all actives have a fitted effect of over 50% in size
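Fission yeast strain RE007, carrying one chromosomally integrated HIV-1 vpr copy, was seeded at OD 0.01 in PMG+AL medium with 23 nL pinned compound. After 24 h at 30 °C and 99% humidity, viability was read by BacTiter-Glo luminescence.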
TbPYK inhibitor: blocks Trypanosoma brucei pyruvate kinase. Q57TT1. TbPYK enzyme, Kinase-Glo Plus ATP luminescence, 45 min. Potency, µM (series often up to 76.8 µM), most hits filed as inhibitors. 410,000 compounds, 0.12% hits; further: nearly all actives have a fitted effect of over 50% in size
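T. brucei PYK with substrate was exposed to pin-transferred compounds across a concentration series, then started with 130 uM ADP (final). After 45 min at room temperature, Kinase-Glo Plus luminescence was read, normalized and curve-fitted.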
NS1 function inh: blocks influenza NS1 protein function. Potency, µM (highest dose often 46.1 µM). 270,000 compounds, 0.4% hits; calls by dose curve; further: actives are rising curves; nearly all actives have a fitted effect of over 50% in size
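In this qHTS, NS1 from influenza A is expressed in budding yeast, where it slows growth. Cells are switched from glucose to 2% galactose medium (pH 6.0, -URA), treated with compound, and growth recovery is read at OD600.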
A number is an active result; . = inactive; ? = inconclusive; / = no result given; [ ] = dose if it differs, or a comment. Unless noted, the call rests on the fitted dose curve; in most records, active means well fitted curve in the direction sought with a large enough effect; inconclusive means small, poorly fitted or top-dose-only effect, or another doubt; inactive means no such curve, though single readings can be large; an effect the other way counts as inactive or inconclusive.

SMILES | AMA1-RON2 inh | LmPK inhibitor | RE007 growth inh | TbPYK inhibitor | NS1 function inh
COC(=O)c1ccccc1S(=O)(=O)N1CCc2nc(-c3ccccc3)c3c(c2C1)CO[C@@H](C)C3 | / | .[11.5 µM] | / | / | /
COc1ccccc1C(=O)Nc1nc2ccccc2[nH]1 | . | 11.2µM | ? | 10µM | .
CSc1ccccc1NC(=O)Nc1ccc(Cl)cc1 | . | ? | . | . | .
COc1cc(OC)cc(C(=O)Nc2ccc(-n3cnnn3)c(C)c2)c1 | . | 14.1µM | . | . | .
CCc1ccccc1NC(=O)Nc1ccc2c(c1)N(CC)C(=O)c1ccccc1S2 | / | / | / | . | /
Nc1cccc(-c2nc3ccc(N)cc3s2)c1 | . | 13µM | . | ? | .
COc1ccccc1Nc1cc(C)nc2c(C)ccc([N+](=O)[O-])c12 | 3.16µM | . | . | . | .
O=C(CSc1cccc[n+]1[O-])c1cc(Cl)ccc1Cl | . | . | 5.01µM | . | /
CCN(CC)CCN1C(=O)/C(=C\c2ccc(Cl)c([N+](=O)[O-])c2)SC1=Nc1ccc(OC)cc1 | ? | . | . | . | .
O=C(O)[C@@H]1[C@@H](C(=O)Nc2ncccn2)[C@@H]2C=C[C@@H]1O2 | / | / | / | / | .
Cc1cccn2cc(-c3ccccc3)nc12 | . | ? | . | . | .
CC1(C)CC/C(=C\c2ccc(Cl)cc2)C1(O)Cn1cncn1 (stereo unspecified) | / | / | / | . | /
CN(C)CN1C(=O)S/C(=C2/C(=O)N(CN(C)C)c3ccccc32)C1=O | / | / | / | / | .
CC(C)(C)C1=CC(=Nc2ccccc2N)C=C(C(C)(C)C)C1=O | 11.2µM | . | . | . | .
CCCCCCCCCCCCCCCC(=O)OCC(O)C1OC(=O)C(O)=C1O (stereo unspecified) | / | / | / | . | /
COc1cccc(C(=O)Nc2nc3ccccc3[nH]2)c1 | . | 14.1µM | ? | . | .
CCO[P@]1(=O)OC[C@@H]2O[C@H](n3cnc4c(N)ncnc43)[C@H](O)[C@@H]2O1 | / | / | / | / | .
Cc1c(Cl)cccc1NC(=O)c1cc(-c2ccc(O)cc2)on1 | / | / | / | / | .
COc1ccc2c(c1)c1c(C)c3cnccc3c(C)c1n2CCCN | / | / | / | / | .
Cc1ccc2c(Br)cc(Br)c(O)c2n1 | / | / | / | . | /
Nc1ccc2nc(-c3ccc(O)cc3)sc2c1 | / | / | / | . | /
COc1ccc(-n2c(-c3ccco3)n[nH]c2=S)cc1 | . | ? | . | ? | .
COc1ccc(N=c2cc(-c3ccc(OC)cc3)oc3ccccc23)cc1 | 12.6µM | . | . | . | .
O=C(OCn1ncc(Cl)c(Cl)c1=O)c1ccccc1Cl | . | . | 45µM | . | .
O=C(O)c1ccccc1 | . | / | . | . | /
SMILES | AMA1-RON2 inh | LmPK inhibitor | RE007 growth inh | TbPYK inhibitor | NS1 function inh
CN(C)CCCN=c1c2ccccc2n(C)c2[nH]c(=O)n(C)c(=O)c12 | / | / | / | / | .
c1cnc2cc3c(cc2n1)[C@@H]1CNC[C@@H]3C1 | / | / | / | . | /
CCCc1cc(C(=O)Nc2cccc(Cl)c2)no1 | . | 22.4µM | ? | . | .
COc1cc(-c2ccc(Nc3ccccc3C(=O)O)c(OC)c2)ccc1Nc1ccccc1C(=O)O | 18µM | . | . | . | .
CN(C)c1ccc(C2CNC(c3ccc(Cl)c([N+](=O)[O-])c3)c3[nH]c4ccccc4c32)cc1 (stereo unspecified) | 20µM | . | . | . | .
CCCCc1c(-c2cccc(Cl)c2)ncn1CCc1ccccc1OC | . | / | 44.7µM | . | /
COc1cc(SC)ccc1C(=O)Nc1nc2ccccc2[nH]1 | . | . | 3.98µM | ? | .
CC[C@H]1OC(=O)[C@H](C)C(=O)[C@H](C)[C@@H](OC2O[C@H](C)C[C@H](N(C)C)[C@@H]2O)[C@@](C)(OC)C[C@@H](C)C(=O)[C@@H](C)C2N(CCCCn3cnc(-c4cccnc4)c3)C(=O)O[C@@]21C (stereo partly specified) | / | / | / | . | /
Cc1cccn2cc(-c3ccc(F)cc3)nc12 | . | 15.8µM | ? | . | .
Cc1ccc(S(=O)(=O)c2ccccc2)cc1S | / | 14.1µM | / | / | /
O=[N+]([O-])c1ccc(S(=O)(=O)c2cccc(C(F)(F)F)c2)nc1 | . | / | 39.8µM | . | /
CC(C)c1ccc(NCCC(=O)c2cccs2)cc1 | . | . | 32µM | . | .
Cc1ccccc1NC(=O)c1cc2ccccn2n1 | . | 12.6µM | . | . | .
COc1ccccc1-n1c(-c2ccco2)n[nH]c1=S | . | ? | . | 10µM | .
CCCCOc1ccc(N2C(=O)CC(NCCc3ccc(S(N)(=O)=O)cc3)C2=O)cc1 (stereo unspecified) | . | . | 63.1µM | . | .
Cc1ccc(NCCC(=O)c2cccs2)cc1C | ? | . | 40µM | . | .
COc1ccc(NC(=O)Nc2ccccc2SC)cc1 | . | 10µM | . | . | .
O=C(CSc1cccc[n+]1[O-])c1cc2ccccc2o1 | . | . | 8.91µM | . | .
CN(C)C(=O)Oc1ccc(-c2cn3cc(Cl)ccc3n2)cc1 | . | 12.6µM | . | . | .
Cc1cc2ccc(OC(=O)c3ccc(N=C(N)N)cc3)cc2oc1=O | / | / | / | / | .
COc1ccc(Cn2c(-c3ccc(OC)cc3)n[nH]c2=S)cc1 | . | ? | . | ? | .
Nc1ccc(-c2nc3ccc(N)cc3s2)cc1 | . | 14µM | ? | . | .
O=C1NN(c2ccccc2)C(=O)/C1=C\c1ccc(-c2cc([N+](=O)[O-])ccc2O)o1 | . | 17.8µM | . | ? | .
N#C/C(=C/c1ccc(N2CCOCC2)o1)c1ccc(Br)cc1 | . | . | . | 25.1µM | .
CCCSC1=N/C(=C\C=C\c2ccco2)C(=O)S1 | 11.2µM | . | . | . | .
SMILES | AMA1-RON2 inh | LmPK inhibitor | RE007 growth inh | TbPYK inhibitor | NS1 function inh
CCCOc1ccc(CNC(=O)Cn2cc3c(n2)-c2c(oc(C(=O)N4CCOCC4)c2C)CC3)cc1 | / | / | / | . | /
O=[N+]([O-])c1cccc(/C=N/Nc2nccnc2Cl)c1 | . | 14.1µM | . | . | .
Cc1ccc(/C=C/c2nc3ccccc3[nH]2)o1 | . | 15.8µM | . | ? | /
COc1ccc(-c2nc3c(c4c2C[C@H](c2ccccc2)OC4)CN(S(=O)(=O)c2ccc4c(c2)OCCN4C)CC3)c(C)c1 | / | .[11.5 µM] | / | / | /
CCCc1cc(C(=O)Nc2cccnc2)no1 | . | 11.2µM | . | . | .
O=C(NN1C(=O)/C(=C/C=C/c2ccco2)SC1=S)c1ccncc1 | 5.62µM | . | . | . | .
Cn1cc(Cl)c(-c2n[nH]c(=S)n2C2CCCCC2)n1 | . | 20µM | . | 7.08µM | /
Oc1ccc([C@H](O)C2CCCCN2)cc1O (stereo partly specified) | / | / | / | / | .
COc1ccc(N=C2S/C(=C\c3ccc(Cl)c([N+](=O)[O-])c3)C(=O)N2CCN(C)C)cc1 | 14µM | . | / | . | .
c1ccc(-c2cn3c(n2)-c2ccccc2C3)cc1 | . | 5.6µM | ? | ? | .

Screening data deposited in PubChem BioAssay by National Center for Advancing Translational Sciences (NCATS).
